A selection: hits, their analogues and other compounds. The true share with any hit is near 8.7%.
Pf growth 96h – Primary qHTS for delayed death inhibitors of the malarial parasite plastid, 96 hour incubation | P. falciparum luciferase reporter growth, 96 h | Potency, µM (series often up to 28.7 µM), inactives show at the top dose activity change, negative = inhibition, actives largely listed as inhibitors | actives 6.9% (n = 320,000) | AID 504834, 2011
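Compounds incubated with erythrocytes infected by luciferase-expressing P. falciparum (2% hematocrit, 0.05% parasitemia final) for 96 hours, 37 C in 5% CO2. Growth inhibition scored as decreased luciferase luminescence.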
Pf growth 48h – Primary qHTS for delayed death inhibitors of the malarial parasite plastid, 48 hour incubation; Potency, µM (doses to about 28.7 µM), for the others: top-dose activity change, negative = inhibition, most hits filed as inhibitors; actives 5.9% (n = 310,000); P. falciparum luciferase growth in erythrocytes, 48 h
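First compound was added to culture medium, then infected red cells at 0.1% parasitemia and 2% hematocrit (final). After incubation at 37 C under 5% CO2, luciferase detection reagent was dispensed and light output recorded.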
Vaccinia Venus – qHTS for Stage-Specific Inhibitors of Vaccinia Orthopoxvirus: Venus Reporter Primary qHTS. actives 0.46% (n = 330,000). Vaccinia virus Venus reporter expression, fluorescence. Potency, µM (titrated, usually from 36.5 µM), inactives show at the highest dose activity change, negative = inhibition, actives largely listed as inhibitors; calls by dose curve; tested in A549 cells; further: nearly all actives have a fitted effect of over 30% in size
Vaccinia mCherry – qHTS for Stage-Specific Inhibitors of Vaccinia Orthopoxvirus: mCherry Reporter Primary qHTS. Vaccinia virus mCherry reporter infection, fluorescence. Potency, µM (series often up to 36.5 µM), for the others: at the top dose activity change, negative = inhibition, usual class: inhibitors. actives 0.63% (n = 310,000); calls by dose curve; tested in A549 cells; further: nearly all actives have a fitted effect of over 35% in size
AMA1-RON2 inh – qHTS for Inhibitors of AMA1-RON; Towards Development of Antimalarial Drug Lead: Primary Screen. Potency, µM (highest dose often 58.2 µM), without a hit: at the top dose activity change, negative = inhibition, most hits filed as inhibitors. AlphaScreen AMA1-biotinylated RON2 peptide binding. actives 0.2% (n = 360,000). Plasmodium falciparum AMA1 (3D7) - RON2 peptide interaction. AID 720542, 2013;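 further: 0% = vehicle wells and -100% = peptide control; nearly all actives have a fitted effect of over 45% in size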
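AMA1 (3D7) with his tag at 25 nM final met compounds first, then biotinylated RON2 peptide at 25 nM; detection used donor plus acceptor beads, 10 µg/mL apiece, read by AlphaScreen after 30 min at room temperature.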
* hit, by the source's call; i = inactive; u = inconclusive; x = no result given; [ ] = dose if it differs, or a comment. Unless noted, the call rests on the fitted dose curve; in most records, active means well fitted curve in the direction sought with a large enough effect; inconclusive means small, poorly fitted or top-dose-only effect, or another doubt; inactive means no such curve, though single readings can be large; an effect the other way counts as inactive or inconclusive. Unless noted, on the % scale 0 is the no-effect control and ±100 the full control effect; potency means the concentration at half of the fitted maximal effect.

SMILES	Pf growth 96h	Pf growth 48h	Vaccinia Venus	Vaccinia mCherry	AMA1-RON2 inh
COc1cc2nc(SCc3ccc(C)cc3)n3nc(CCn4nc(C)cc4C)nc3c2cc1OC	x	x	0%	-13%	x
Cc1cc(C)c(-c2cc(C(F)(F)F)no2)c(=O)[nH]1	12µM*	13%	-8%	-12%	2%
C=CCn1c(SCc2ccc(Cl)cc2)nc2cc(C(=O)N3CCC(C(N)=O)CC3)ccc2c1=O	6.6µM*	u	-17%	-13%	-1%
CN1CCN(C2(CNC(=O)c3ccc(C(C)(C)C)cc3)CCCCC2)CC1	x	x	-23%	i	x
Cc1ccc(C)c(Cn2nnc3c(=O)[nH]c(C4CCCN(C(=O)C5CCCCC5)C4)nc32)c1 (stereo not given)	3%	6.6µM*	-8%	-7%	8%
O=C(CSc1cccc2cccnc12)N1CCCC1	8%[5.75 µM]	-2%	11µM*	11µM*	18%
CCCCC[n+]1ccn(C2=C([O-])c3ccccc3C(=O)/C2=N\S(=O)(=O)c2ccc(Cl)cc2)c1	u	0%	x	x	13%
CC1CCc2nc3ncn(Cc4ccccc4C#N)c(=O)c3cc2C1 (stereo not given)	x	x	-12%	5%	x
O=C(NCc1ccccn1)Nc1ccc(Br)cc1Cl	9.3µM*	50%	-8%	-7%	3%
O=C1C=C(NCCN2CCOCC2)C(=O)c2cnccc21	1.7µM*	1.5µM*	x	x	x
Cc1ccccc1CNC(=O)c1sc2ncnc(N(C)C3CCCCC3)c2c1C	x	x	-9%	-5%	x
CCSc1nc(-c2cccc(Cl)c2)nc2c1Cc1c(CO)cnc(C)c1O2	x	x	-13%	-11%	x
O=C(CN1C(=O)CCn2nc(-c3ccccc3)cc21)NCc1ccc(F)cc1	x	x	-6%	-1%	x
CCOc1ccc(NC(=O)CSc2nc3ccccc3nc2N2CCOCC2)cc1	12µM*	u	-10%	-12%	11%
CCc1c(C)nc2cc(-c3ccc(OC)c(OC)c3)nn2c1N1CCCC1	0%	13µM*	u	-12%	-2%
COc1ccc(CCN2C(=O)CSC2=Nc2ccc(C)cc2C)cc1OC	u	2.6µM*	-2%	i	-7%
Cc1ccc(S(=O)(=O)c2nc(S(C)(=O)=O)sc2N(C)Cc2ccccc2)cc1	x	x	-11%	-17%	x
CCOC(=O)C1=C(CN2CCN(C(=O)c3ccco3)CC2)NC(=O)NC1c1ccc(Cl)cc1 (stereo not given)	u	3.7µM*	-2%	-11%	1%
O=C(NCCC1CCCCN1S(=O)(=O)c1ccc(Cl)cc1)C(=O)NCc1cccnc1 (stereo not given)	u	u	-25%	-28%	-10%
CCC(C)C(=O)N1c2ccccc2C(=C2SC(C(=O)OC)=C(C(=O)OC)S2)C(=S)C1(C)C (stereo not given)	u	9.3µM*	-15%	-23%	-6%
NC(=O)C1CCN(c2nc(C3CC3)nc3c2nnn3Cc2ccccc2)CC1	u	13µM*	-22%	-6%	-4%
COC(=O)c1c(C)oc2c1cc(NS(=O)(=O)c1c(C)cc(C)cc1C)c1ccccc12	x	x	-14%	-16%	x
Cc1ccc(CNC(=O)Cn2c(=O)ccc3cc(S(=O)(=O)N4CCC(C)CC4)ccc32)cc1	x	x	-17%	-15%	x
O=C(CCl)Nc1cccc(Oc2ccccc2)c1	4.7µM*	u	-2%	-6%	4%
CCCn1c(N)c(C(=O)CSc2nc3ccccc3s2)c(=O)[nH]c1=O	u	u	-15%	11µM*	-3%
SMILES	Pf growth 96h	Pf growth 48h	Vaccinia Venus	Vaccinia mCherry	AMA1-RON2 inh
COc1cc(/C=C/c2cc[n+](C)cc2)ccc1OCC(=O)Nc1ccc(Cl)c(Cl)c1	-20%	u	-14%	i	1%
CCOC(=O)C1=C(CS(=O)(=O)c2c(C)cc(C)cc2C)NC(=O)NC1c1cccc(OC)c1 (stereo not given)	x	x	3%	-6%	x
O=C(CNC(=O)c1sc2ccccc2c1Cl)NCc1cccc(C(F)(F)F)c1	-2%	u	16µM*	-26%	25%
O=C(C[N+]1(CC#Cc2ccccc2)CCOCC1)c1ccccc1	-11%	13µM*	-16%	-15%	-1%
COc1ccc(/C=C/C(=O)NCCCNC(=O)/C=C/c2ccc(OC)c(OC)c2)cc1OC	x	x	-12%	i	0%
Cc1cccc(C)c1NC(=O)/C(=C/c1ccco1)c1ccccc1	10µM*	x	-22%	x	-10%
O=C1NCCN1CCNS(=O)(=O)c1ccc(F)c(Cl)c1	35%	10%	x	x	-7%
CCOC(=O)N1CCC(NC(=O)c2ccccc2C(=O)O)CC1	0%	5.9µM*	-13%	i	0%
Cc1ccc(NC(=O)COC(=O)c2nn(-c3ccc(Cl)cc3)cc2O)cc1	x	x	-29%	-8%	-2%
O=C(NCC(=O)N(c1ccccc1)C(C(=O)NC1CCCC1)c1cccnc1)c1cccs1 (stereo not given)	14%	-13%	-15%	-12%	-5%
Cc1ccc(CNc2ccc(N3CCOCC3)c(Cl)c2)cc1	10µM*	27%	-15%	i	u
COc1ccc(-c2cc(C(=O)Nc3cccnc3)c3ccccc3n2)cc1OC	46%	u	-15%	-24%	-4%
Cc1cc(C)c2nc(NC(=O)c3ccc(S(=O)(=O)N4CCC(C)CC4)cc3)sc2c1	x	x	-6%	-3%	x
COc1ccc(OCC(=O)Nc2ccc3c(c2)nc(CCN2CCOCC2)n3C)cc1	3%[5.75 µM]	u	x	x	-26%
Cc1cc(C)n(C(=O)CCC(=O)Nc2ccc(C)c(C)c2)n1	12µM*	x	x	x	-1%
O=C(c1cc(C2CC2)nn1-c1ccccc1)N1CCN(S(=O)(=O)c2cccc(F)c2)CC1	u	8.3µM*	x	x	15%
COc1ccc(OC)c(S(=O)(=O)Nc2c(C)n(C)n(-c3ccccc3)c2=O)c1	15µM*	-7%	-2%	i	9%
Cc1ccc(CC2CC(=O)N(Cc3ccco3)C2=O)cc1 (stereo not given)	19%	0%	-8%	x	-7%
CC(C)c1ccc(NC(=O)CSc2ncnc3c2sc2ccccc23)cc1	x	x	-9%	-3%	x
CCCc1cc(-c2[nH]ncc2-c2ccc3c(c2)OCCCO3)c(O)cc1OC	x	3.7µM*	x	x	x
COc1ccc(CCC(=O)N2CCN(S(=O)(=O)c3ccc4ccccc4c3)CC2)cc1	u	-28%	u	x	-5%
CCN1CCC(N(Cc2cccc(OC)c2)C(=O)Nc2cccc(C(F)(F)F)c2)CC1	x	x	-13%	-5%	x
Cc1ccc(Cl)cc1N1CCN(C(=O)C2CCN(c3nnc(-n4cccc4)s3)CC2)CC1	u	13µM*	x	x	32%

Assay outcomes: PubChem, National Center for Advancing Translational Sciences (NCATS)
